From PubChem BioAssay (Tox21)
“And” between values parts separate entries of the source, which are not always exact repeats. Identical values can stand only once. Inconclusive results are not listed. The source made the active and inactive calls. Unless noted, calls come from the whole dose curve; as a rule, active = well fitted curve in the direction sought with a large enough effect in the repeat runs; inconclusive = weak or mixed curves; inactive = no such curve, though single readings can be large; an effect the other way counts as inactive or inconclusive.

What was measured:
[1] = qHTS assay for small molecules that induce genotoxicity in human embryonic kidney cells expressing luciferase-tagged ATAD5 (AID 651632); note: nearly all actives have a fitted effect of over 15% in size; note: potency is the fitted concentration of half-maximal effect
Procedure, shortened: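 A rise in luciferase signal from ATAD5-tagged HEK293T cells marks genetic stress. Cells were exposed to compounds for 16 hr at 37C, 5% CO2, then luciferase was quantified after a 30 min room-temperature incubation with Amplite.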

[2] = qHTS assay for small molecules that induce genotoxicity in human embryonic kidney cells expressing luciferase-tagged ATAD5 - cell viability (AID 651634; calls by dose curve; note: nearly all actives have a fitted effect of over 25% in size; note: potency is the fitted concentration of half-maximal effect)
Procedure, shortened: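 Cytotoxicity counter-readout: after 15.5 hr compound treatment at 37C, live-cell protease activity in ATAD5-luciferase HEK293T cells measured by CellTiter-Fluor fluorescence, 30 min development at 37C.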

[3] = qHTS assay for small molecule disruptors of the mitochondrial membrane potential - cell viability (AID 720634; calls by dose curve; note: nearly all actives have a fitted effect of over 20% in size; note: potency is the fitted concentration of half-maximal effect)
Procedure, shortened: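 Cytotoxicity was quantified from ATP content by CellTiter-Glo luminescence in the same wells as the MMP dye read-out. HepG2 (2,000 cells/well) were plated overnight and exposed to compounds for 1 hr at 37 C.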

[4] = qHTS assay for small molecule disruptors of the mitochondrial membrane potential (AID 720635); note: potency is the fitted concentration of half-maximal effect
Procedure, shortened: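 Mitochondrial membrane potential tracked with Mito-MPS dye, red aggregates (ex 540/em 590 nm) against green monomers (ex 490/em 535 nm). Compound treatment 1 hr at 37C, dye 30 min in HepG2.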

[5] = qHTS assay to test for compound auto fluorescence at 590 nm (red) in HepG2 cells (AID 720674)
Procedure, shortened: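 1 hr compound incubation on HepG2 cells, 37 C, 5% CO2; plate read ex 540 nm / em 590 nm; intensities reported as Rose Bengal sodium equivalents.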

[6] = qHTS assay to test for compound auto fluorescence at 535 nm (green) in HepG2 cells (AID 720675)
[7] = qHTS assay to test for compound auto fluorescence at 460 nm (blue) in HEK293 cells (AID 720678)
Procedure, shortened: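 Blue-channel (Ex/Em 405/460 nm) intensity measured in HEK293 cultures after overnight compound exposure at 37C; signal expressed relative to triamterene. Cells plated 2,000 per well in 10% dialyzed FBS medium and allowed 4-5 hr to attach.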

[8] = qHTS assay to test for compound auto fluorescence at 590 nm (red) in HEK293 cells (AID 720679)
Procedure, shortened: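 Red-channel autofluorescence (Ex/Em 540/590 nm; Rose Bengal sodium reference) was measured after overnight 37C, 5% CO2 exposure of attached HEK293 cells, 2,000 per well in medium with 10% dialyzed FBS.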

[9] = qHTS assay to test for compound auto fluorescence at 535 nm (green) in HEK293 cells (AID 720680)
[10] = qHTS assay to test for compound auto fluorescence at 460 nm (blue) in HEK293 cell free culture (AID 720681)
Procedure, shortened: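 Blue fluorescence (Ex 405/Em 460 nm, triamterene-equivalent) was read immediately after pin transfer of compound or DMSO into medium (DMEM, 10% FBS) without cells.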

[11] = qHTS assay to test for compound auto fluorescence at 535 nm (green) in HEK293 cell free culture (AID 720682)
Procedure, shortened: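 DMEM + 10% FBS, cell-free; cpd or DMSO pinned in; Ex485/Em535 read; output as fluorescein-equivalent signal.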

[12] = qHTS assay to test for compound auto fluorescence at 590 nm (red) in HEK293 cell free culture (AID 720683)
Procedure, shortened: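 Red-channel autofluorescence of compounds in culture medium (DMEM, 10% FBS), no cells, measured at 540/590 nm. Rose Bengal sodium is the reference fluorophore for equivalence.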

[13] = qHTS assay to test for compound auto fluorescence at 590 nm (red) in HepG2 cell free culture (AID 720684)
Procedure, shortened: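 No cells present: MEM + 10% FBS only. Compound pinned in, red label read (540/590 nm). Activity = fluorescence equivalent to Rose Bengal sodium.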

[14] = qHTS assay to test for compound auto fluorescence at 460 nm (blue) in HepG2 cell free culture (AID 720685)
Procedure, shortened: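 Cell-free plates of MEM plus 10% FBS received 23 nL compound or DMSO vehicle; blue-channel (405/460 nm) intensity scored against triamterene as reference fluorophore.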

[15] = qHTS assay to test for compound auto fluorescence at 535 nm (green) in HepG2 cell free culture (AID 720686)
[16] = qHTS assay to test for compound auto fluorescence at 460 nm (blue) in HepG2 cells (AID 720687)
Procedure, shortened: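 Blue-channel autofluorescence (Ex/Em 405/460 nm, triamterene-equivalent) was measured after 1 hr compound exposure at 37 C, 5% CO2. Cells were HepG2, plated overnight at 37 C in MEM plus 10% FBS.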

[17] = qHTS assay for small molecule agonists of the p53 signaling pathway - cell viability (AID 651633; calls by dose curve; note: nearly all actives have a fitted effect of over 30% in size; note: potency is the fitted concentration of half-maximal effect)
Procedure, shortened: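 Viability counter-read: CellTiter-Glo luminescence (30 min, room temperature) in the same p53RE-bla plates. These plates had been exposed to compounds for 16 h at 37 C.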

[18] = target: Glucocorticoid receptor (Homo sapiens) (UniProt P04150); assay: qHTS assay to identify small molecule agonists of the glucocorticoid receptor (GR) signaling pathway (AID 720691; active = well fitted activation curve with a large enough effect in the signal ratio in the repeat runs, not every such curve was filed as active; the % refers to the signal ratio); conditions: GR-bla HeLa, beta-lactamase reporter ratio, 18 h; activation: at 62.4 µM (top of the series)
Procedure, shortened: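 Agonist-mode qHTS in HeLa cells stably expressing a glucocorticoid-response-element beta-lactamase reporter. Fluorescence intensity read with FRET substrate (2 h, room temperature) after 18 h compound treatment at 37 C.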

[19] = target: Glucocorticoid receptor (Homo sapiens) (UniProt P04150); assay: qHTS assay to identify small molecule antagonists of the glucocorticoid receptor (GR) signaling pathway (AID 720692; active = well fitted inhibition curve with a large enough effect in the signal ratio in the repeat runs, not every such curve was filed as active; the % refers to the signal ratio; note: potency is the fitted concentration of half-maximal effect)
Procedure, shortened: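 Inhibition of dexamethasone-driven (5 nM final) beta-lactamase expression was measured in GRE-reporter HeLa cells over 18 h at 37C. Fluorescence was read after 2 h with the B/G FRET substrate at room temperature.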

Measured: Potency

Glucocorticoid receptor (Homo sapiens), sequence (P04150 whole entry, looked up): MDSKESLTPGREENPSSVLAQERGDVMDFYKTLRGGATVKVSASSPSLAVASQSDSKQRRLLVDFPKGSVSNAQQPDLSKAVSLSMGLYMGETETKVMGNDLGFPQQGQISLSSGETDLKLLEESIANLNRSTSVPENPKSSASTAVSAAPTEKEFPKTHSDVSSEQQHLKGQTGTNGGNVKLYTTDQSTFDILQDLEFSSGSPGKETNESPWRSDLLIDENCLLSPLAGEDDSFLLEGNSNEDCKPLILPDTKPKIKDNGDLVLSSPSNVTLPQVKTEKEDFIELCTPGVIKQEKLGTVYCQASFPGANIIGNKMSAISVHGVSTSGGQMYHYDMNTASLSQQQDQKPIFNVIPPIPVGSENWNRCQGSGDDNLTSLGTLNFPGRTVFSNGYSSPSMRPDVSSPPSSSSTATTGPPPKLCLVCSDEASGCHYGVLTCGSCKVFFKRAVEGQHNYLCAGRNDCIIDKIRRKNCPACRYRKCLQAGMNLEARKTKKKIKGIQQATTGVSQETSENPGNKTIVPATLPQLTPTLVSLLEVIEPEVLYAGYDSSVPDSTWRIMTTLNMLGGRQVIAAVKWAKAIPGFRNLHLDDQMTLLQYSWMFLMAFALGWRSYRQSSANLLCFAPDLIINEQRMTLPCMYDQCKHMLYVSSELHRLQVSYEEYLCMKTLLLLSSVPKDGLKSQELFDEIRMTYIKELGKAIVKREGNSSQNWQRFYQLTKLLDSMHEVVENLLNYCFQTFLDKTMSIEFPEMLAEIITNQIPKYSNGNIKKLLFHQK

NC(=O)CC[C@@H]1NC(=O)[C@H](Cc2ccccc2)NC(=O)[C@H](Cc2ccc(O)cc2)NC(=O)[C@@H](N)CSSC[C@@H](C(=O)N2CCC[C@H]2C(=O)N[C@@H](CCCN=C(N)N)C(=O)NCC(N)=O)NC(=O)[C@H](CC(N)=O)NC1=O
not listed: [17] | [18] | [19]
inactive: all other assays above

CC[C@H](C)C(=O)O[C@H]1CCC=C2C=C[C@H](C)[C@H](CC[C@@H]3C[C@@H](O)CC(=O)O3)[C@H]21
not listed: [4] | [18] | [19]
inactive: all other assays above

C=C1C(CCl)(CCl)C2(Cl)C(Cl)C(Cl)C1(Cl)C2(Cl)Cl (stereo not given)
active: [17] 10.6 µM and 60.4 µM | [4] 3.76 µM and 4.28 µM
not listed: [2] | [8] | [9] | [18] | [19]
inactive: all other assays above

CC[C@@]1([C@@H]2O[C@@H]([C@H]3O[C@@](O)(CO)[C@H](C)C[C@@H]3C)C[C@@H]2C)CC[C@H]([C@]2(C)CC[C@]3(C[C@H](O)[C@@H](C)[C@@H]([C@@H](C)[C@@H](OC)[C@H](C)C(=O)O)O3)O2)O1 (stereo in doubt)
active: [2] 0.596 µM
not listed: [4] | [5] | [11] | [18] | [19]
inactive: all other assays above

CN1CCN(c2ccccc2/C=C2\SCCN(c3ccc(Cl)c(Cl)c3)C2=O)CC1
active: [17] 61.1 µM
not listed: [3] | [4] | [18] | [19]
inactive: all other assays above

CCCOC(=O)c1ccccc1O
not listed: [2] | [19]
inactive: all other assays above

c1ccc2cc3c4ccccc4c4ccccc4c3cc2c1
not listed: [3] | [4] | [9] | [18] | [19]
inactive: all other assays above

CCOc1ccc([N+](=O)[O-])cc1
active: [17] 62 µM | [3] 55.3 µM | [4] 3.91 µM
not listed: [2] | [8] | [18] | [19]
inactive: all other assays above

CN1CCN(CCCN2c3ccccc3Sc3ccc(C(F)(F)F)cc32)CC1
active: [17] 29.8 µM
not listed: [2] | [3] | [4] | [8] | [18] | [19]
inactive: all other assays above

CCC(C)(C)c1ccc(CC(C)CN2C[C@@H](C)O[C@@H](C)C2)cc1 (stereo not given in full)
active: [17] 26.6 µM | [4] 23.7 µM
not listed: [2] | [15] | [18] | [19]
inactive: all other assays above

N#Cc1nc(Cl)c(Cl)c(Cl)c1Cl
active: [1] 4.86 µM | [17] 10.9 µM | [2] 4.86 µM | [19] 1.23 µM
not listed: [4] | [5] | [18]
inactive: all other assays above
